Screens deposited in PubChem by National Center for Advancing Translational Sciences (NCATS).
A selection: hits, their analogues and other compounds. The true share with any hit is near 4.5%.
OvCa metastasis = inhibitors of ovarian cancer cell adhesion and invasion in omental model. SKOV3ip1-GFP adhesion/invasion on 3D omental model, fluorescence. Potency, µM (titrated, usually from 45.8 µM), hits mostly inhibitors. hit rate 0.1% among 46,000. AID 1963576; further: nearly all actives have a fitted effect of over 65% in size
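qHTS, 4-pt dose (0.36-46 umol/L); SKOV3ip1-GFP, 1,200 cells/well, no FBS; primary omental fibroblast/mesothelial co-culture 48 h pre-grown; 2 h RT + 16 h 37 C; PBS wash, 4% PFA; GFP count 488/509 nm.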
NTMT1 inh = NTMT1 methyltransferase inhibition. hit rate 2.5% among 59,000. Q9BV86. NTMT1 MTase-Glo SAH luminescence, purified enzyme. Potency, µM (series often up to 114 µM), hits mostly inhibitors; further: nearly all actives have a fitted effect of over 65% in size
DRV1 agonist = activates human resolvin D1 receptor GPR32 | AID 1346428 | CHO-K1 GPR32 beta-arrestin PathHunter luminescence, 90 min; zero percent set by DMSO-only wells | activation, % at 76.9 µM | hit rate 2.5% among 48,000;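 active means activation of at least 60% and not above a set upper limit, about 1 call in 100 departs from these limits; inconclusive means activation of 40% to 60%, or above that upper limit; inactive means activation under 40%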
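CHO-K1 cells stably expressing ProLink-tagged GPR32 and Enzyme Activator-tagged beta-arrestin were seeded at 2,500 cells/well overnight, exposed to compounds for 90 min at 37 °C, then read by beta-Gal complementation chemiluminescence after 1 h detection reagent.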
HTT-AS act = activators of huntingtin-antisense promoter activity. HEK293 HTT-AS promoter firefly luciferase reporter, 24 h; response scale: percent change from vehicle, -100% = no light. Potency, µM (series often up to 57.5 µM), most hits filed as activators. hit rate 0.24% among 48,000. AID 1508624; further: nearly all actives have a fitted effect of over 55% in size
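HEK293 cells carrying firefly luciferase reporters were seeded at 2,500 per well in Opti-MEM and cultured for 24 h. They were then treated with compounds at up to 57.5 uM final for 24 h at 37 degrees C before Dual-Glo luminescence readout.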
HTT promoter inh = inhibits huntingtin promoter activity; Potency, µM (highest dose often 57.5 µM), hits mostly inhibitors; HEK293 HTT promoter firefly luciferase reporter, 24 h; hit rate 0.93% among 48,000; further: nearly all actives have a fitted effect of over 50% in size
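HEK293 cells carrying firefly luciferase reporters were seeded at 2,500 per well in Opti-MEM and cultured for 24 h. They were then treated with compounds at up to 57.5 uM final for 24 h at 37 degrees C before Dual-Glo luminescence readout.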
DYRK1A inh-1 = human DYRK1A kinase inhibition by ATP depletion readout | shares compounds with NTMT1 inh | recombinant DYRK1A, Kinase-Glo ATP depletion luminescence | Potency, µM (top dose mostly 76.9 µM), usual class: inhibitors | hit rate 80% among 100 | AID 2705
CLK4 inh-1 = confirmation of human CLK4 kinase inhibitors, SAR round 2 | hit rate 90% among 90 | Potency, µM (highest dose often 76.9 µM), actives largely listed as inhibitors | shares compounds with NTMT1 inh | recombinant Clk4, Kinase-Glo ATP luminescence, 4.5 h
Target sequence (Q9HAZ1 whole entry, looked up): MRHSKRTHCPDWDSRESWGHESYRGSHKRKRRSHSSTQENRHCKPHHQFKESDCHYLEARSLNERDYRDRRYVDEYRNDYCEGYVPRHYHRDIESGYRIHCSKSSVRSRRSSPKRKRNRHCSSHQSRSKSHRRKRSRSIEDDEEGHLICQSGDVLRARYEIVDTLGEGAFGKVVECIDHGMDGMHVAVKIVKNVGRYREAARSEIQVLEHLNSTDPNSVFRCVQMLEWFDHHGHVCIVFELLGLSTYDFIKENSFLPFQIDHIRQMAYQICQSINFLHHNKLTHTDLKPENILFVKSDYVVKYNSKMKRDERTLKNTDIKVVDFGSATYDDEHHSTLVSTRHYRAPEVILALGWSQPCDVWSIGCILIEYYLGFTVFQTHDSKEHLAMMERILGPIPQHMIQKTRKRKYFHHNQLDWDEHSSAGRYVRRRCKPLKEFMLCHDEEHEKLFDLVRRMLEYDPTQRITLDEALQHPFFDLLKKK
CLK4 inh-2 = CLK4 kinase inhibition, SAR round 2. shares compounds with NTMT1 inh. Reaction Biology kinase assay, 10 uM ATP. Potency, µM, actives largely listed as inhibitors. hit rate 100% among 65. AID 504421; calls by dose curve
DYRK1A inh-2 = DYRK1A kinase inhibition; shares compounds with NTMT1 inh; Reaction Biology kinase assay, 10 uM ATP; Potency, µM, most hits filed as inhibitors; hit rate 90% among 65; AID 504424;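 active means compounds that showed inhibition of Dyrk1a and received a fitted potency; inactive means compounds that showed no inhibition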
CLK2 RBC = inhibitors of human CLK2 kinase. Reaction Biology kinase assay, 10 uM ATP. Potency, µM, hits mostly inhibitors. hit rate 90% among 65. shares compounds with NTMT1 inh;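 active means compound that inhibits Clk2 kinase in the dose series, with an IC50 potency reported; inactive means no inhibition seen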
CLK3 RBC = inhibitors of human CLK3 kinase | shares compounds with NTMT1 inh | recombinant CLK3 kinase assay, 10 uM ATP | hit rate 40% among 65 | Potency, µM, actives largely listed as inhibitors;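 active means compounds that inhibited Clk3 enough in the ten-dose series to give a half-maximal potency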
DYRK1B RBC = blocks human DYRK1B kinase activity. hit rate 80% among 65. shares compounds with NTMT1 inh. Potency, µM, hits mostly inhibitors. Recombinant Dyrk1b kinase assay, 10 uM ATP;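 active means compounds whose dose response shows an inhibitor phenotype against the kinase Dyrk1b; inactive means compounds showing no inhibitor phenotype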
CLK1 inh = inhibitors of human CLK1 kinase | shares compounds with NTMT1 inh | hit rate 90% among 65 | Potency, µM, actives largely listed as inhibitors | recombinant Clk1 kinase assay, 10 uM ATP;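 active means compounds that block the splicing kinase Clk1 enough to give a fitted half-inhibition concentration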
Sfp qHTS opt = Sfp PPTase inhibition, chemistry optimization | purified Sfp PPTase enzyme activity, qHTS | shares compounds with NTMT1 inh | Potency, µM (highest dose often 114 µM), hits mostly inhibitors | hit rate 78% among 230
HM489 growth = Sfp PPTase inhibitors: growth inhibition of B. subtilis HM489. shares compounds with NTMT1 inh. B. subtilis HM489 (acpS-) growth, BacTiter-Glo, 5 h. Potency, µM (highest dose often 114 µM), most hits filed as inhibitors. hit rate 50% among 220
Sfp gel opt = inhibits B. subtilis Sfp PPTase in gel assay; hit rate 54% among 220; purified Sfp PPTase, gel-based product detection; shares compounds with NTMT1 inh; AID 540355; Potency, µM (series often up to 250 µM), actives largely listed as inhibitors
Sfp inh SAR2 = inhibits B. subtilis Sfp PPTase in second SAR round. shares compounds with NTMT1 inh. purified Sfp enzyme, PPTase activity, qHTS. Potency, µM (top dose mostly 57.1 µM), most hits filed as inhibitors. hit rate 87% among 230
HSD17B4 counter = HSD17B4 (human) inhibition, HPGD counter-screen. shares compounds with NTMT1 inh. purified HSD17B4, estradiol/NAD+, NADH fluorescence. Potency, µM (titrated, usually from 57.1 µM), actives largely listed as inhibitors. hit rate 10% among 230. AID 743187
ALDH1A1 inh = ALDH1A1 (human) inhibition, HPGD counter-screen. AID 743195. hit rate 93% among 230. shares compounds with NTMT1 inh. Potency, µM (top dose mostly 57.1 µM), usual class: inhibitors. recombinant ALDH1A1, NADH fluorescence, propionaldehyde/NAD+
NNMT inh = counter-screen for NTMT1 inhibitors: human NNMT inhibition | shares compounds with NTMT1 inh | NNMT MTase-Glo luminescence, SAH detection | Potency, µM (doses to about 57.1 µM), actives largely listed as inhibitors | hit rate 10% among 120 | AID 1645878
Target sequence (P40261 whole entry, looked up): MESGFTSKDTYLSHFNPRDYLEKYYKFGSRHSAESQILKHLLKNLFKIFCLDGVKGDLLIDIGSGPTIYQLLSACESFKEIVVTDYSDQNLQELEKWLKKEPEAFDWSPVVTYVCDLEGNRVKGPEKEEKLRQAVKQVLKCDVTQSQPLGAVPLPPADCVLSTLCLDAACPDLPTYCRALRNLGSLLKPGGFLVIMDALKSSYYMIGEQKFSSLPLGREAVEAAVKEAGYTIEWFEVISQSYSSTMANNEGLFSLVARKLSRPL
Of the large screens only hits and unclear results are named; the others gave an inactive call (follow-up assays come after a bar, where shown); ! = repeats disagree. Unless noted, the call rests on the fitted dose curve; in most records, active means well fitted curve in the direction sought with a large enough effect; inconclusive means small, poorly fitted or top-dose-only effect, or another doubt; inactive means no such curve, though single readings can be large; an effect the other way counts as inactive or inconclusive.

Cc1csc(CNc2ncnc3ccc(-c4ccc5c(ccn5C)c4)cc23)c1	none (no result: OvCa metastasis, DRV1 agonist, HTT-AS act, HTT promoter inh)
COc1cc2c(NC3CCN(C(C)C)CC3)nc(N3CCCN(c4ccccc4)CC3)nc2cc1OCCCN1CCCC1	none (no result: OvCa metastasis, NTMT1 inh, DRV1 agonist, HTT-AS act, HTT promoter inh) | NNMT inh inactive
O=C(O)c1ccc(-c2ccc3ncnc(N4CCOCC4)c3c2)o1	none (no result: OvCa metastasis, DRV1 agonist, HTT-AS act, HTT promoter inh) | CLK4 inh-1 0.653µM | CLK4 inh-2 2.95 | DYRK1A inh-2 44.6µM | CLK2 RBC 32.6µM | CLK3 RBC inactive | DYRK1B RBC 33.7µM | CLK1 inh 46.3µM
COc1ccc(-c2noc(-c3ccc(NC4CCCC4)c([N+](=O)[O-])c3)n2)cc1OC	none
CN(C)CCCn1cc(C2=C(c3c[nH]c4ccccc34)C(=O)NC2=O)c2ccccc21	NTMT1 inh 25µM (no result: OvCa metastasis, DRV1 agonist, HTT-AS act, HTT promoter inh) | NNMT inh inconclusive
N[C@@H](Cc1ccc(O)c(O)c1)C(=O)O	none
COc1ccc(-c2onc(C)c2C)cc1S(=O)(=O)NCC(C)c1ccccc1 (stereo not given)	HTT promoter inh inconclusive
CCN(CCc1cn(C)cn1)c1ncnc2ccc(-c3ccc4c(c3)OCO4)cc12	NTMT1 inh inconclusive (no result: OvCa metastasis, DRV1 agonist, HTT-AS act, HTT promoter inh) | DYRK1A inh-1 2.32µM
Clc1ccc(Nc2nnc(Cc3ccncc3)c3ccccc23)cc1	NTMT1 inh 89.1µM!, DRV1 agonist 71.8, HTT promoter inh inconclusive | NNMT inh inconclusive
CC(C)(C)OC(=O)N1CCC(c2c(C(=O)NCc3ccccn3)cnn2-c2ccccc2Cl)CC1	OvCa metastasis inconclusive
COc1cc2c(NC3CCN(C(C)C)CC3)nc(N3CCC(F)(F)CC3)nc2cc1OCCCN1CCCC1	none (no result: OvCa metastasis, DRV1 agonist, HTT-AS act, HTT promoter inh)
CC(=O)Nc1cc(C(=O)NCc2ccc(F)cc2)ccc1S(=O)(=O)c1ccc(C)cc1	none
Cc1cc(C)nc(NC(=S)N2CCN(c3cccc(S(C)(=O)=O)c3)CC2)c1	NTMT1 inh inconclusive (no result: OvCa metastasis, DRV1 agonist, HTT-AS act, HTT promoter inh) | Sfp qHTS opt 4.7µM | HM489 growth inactive | Sfp gel opt 16µM | Sfp inh SAR2 2.9µM | HSD17B4 counter inactive | ALDH1A1 inh 15µM
O=C(Cc1c(F)cccc1F)Nc1cc(OCc2ccc(Cl)cc2)ccn1	none (no result: OvCa metastasis, DRV1 agonist, HTT-AS act, HTT promoter inh) | NNMT inh inconclusive
COc1ccccc1NC(=O)CSc1nnc(N)s1	none
O=C([C@@H]1CCCN(c2ccc3[nH]c(C4(n5cc(Cl)cn5)CC4)nc3n2)C1)N1CCCC1	NTMT1 inh inconclusive (no result: OvCa metastasis, DRV1 agonist, HTT-AS act, HTT promoter inh) | NNMT inh inactive
O=C(c1cc(Cc2n[nH]c(=O)c3ccccc23)ccc1F)N1CCN(C(=O)C2CC2)CC1	none (no result: DRV1 agonist)
CC(O)c1ccc(-c2ccc3ncnc(N4CCOCC4)c3c2)o1 (stereo not given)	NTMT1 inh inconclusive (no result: OvCa metastasis, DRV1 agonist, HTT-AS act, HTT promoter inh) | CLK4 inh-1 0.412µM | CLK4 inh-2 1.85 | DYRK1A inh-2 29.2µM | CLK2 RBC 19µM | CLK3 RBC inactive | DYRK1B RBC 45.2µM | CLK1 inh 8.97µM
COc1ccc(CN2C(=O)c3ccccc3NC2c2ccc(OC)c(COc3ccc(NC(C)=O)cc3)c2)cc1 (stereo not given)	none (no result: OvCa metastasis, DRV1 agonist, HTT-AS act, HTT promoter inh)
COc1ccc2nc3cc(Cl)ccc3c(Nc3cc(CN4CCCC4)c(O)c(CN4CCCC4)c3)c2n1	NTMT1 inh inconclusive (no result: DRV1 agonist)
